The text below walks through data of PubChem BioAssay AID2685 (National Center for Advancing Translational Sciences (NCATS), 2010).

Screen size: about 320,000 compounds; about 2,100 (0.66%) were called active. Roughly 53% stayed inconclusive and do not appear here. The call rests on the fitted dose curve; in most records, active means well fitted inhibition curve with a large enough effect in the signal ratio, with a control signal flat (not every such curve was filed as active); inconclusive means small, poorly fitted or top-dose-only effect, or effect the other way, or a change in a side signal; inactive means flat fitted curve, though single readings scatter; the % refers to the signal ratio. This excerpt belongs to a sample that is enriched for actives.
Potency means the concentration at half of the fitted maximal effect.

The nature of the assay: qHTS Assay for Lipid Storage Modulators in Drosophila S3 Cells.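 On cell number change: cells counted by Cell Tracker Red CMTPX staining in the red channel.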 Particulars: BODIPY lipid droplet fluorescence, 18-24 h, cells fed with added oleic acid; cell number change: measured here: cell count max response; series mostly up to 46.1 µM. From the text: NIH Molecular Libraries Probe Production Centers Network [MLPCN] NIH Chemical Genomics Center [NCGC] MLPCN Grant: 1 R03 MH085686-01 Assay Submitter (PI): Beller, Mathias; Max-Planck-Institut fur Biophysikalische Chemie NCGC Assay Overview: Storing lipids as a reservoir for energy or the anabolism of elementary metabolites is a common feature of probably all cells and is conserved from bacteria to humans. The universal cellular lipid storage organelle is the so-called lipid storage droplet (LD). Although ubiquitous, LDs share a simple structure composed of a hydrophobic core that harbors the storage lipids, which is shielded by a droplet-specific phospholipid monolayer to which proteins are attached. The current model of LD biogenesis involves an incorporation of the lipid core into the membrane leaflets of the endoplasmic reticulum (ER) followed by a subsequent budding-like maturation of a LD, which ultimately pinches off. Once released, LD volume can increase by localized lipogenesis or fusion of existing droplet. Storage lipids are re-mobilized enzymatically by lipase activity. Lipase regulation in the adipocyte is heavily studied and involves multiple components including catecholamine signaling, the LD-associated proteins Perilipin and comparative gene identification (CGI-58) and at least two lipases named hormone sensitive lipase (HSL) and adipocyte triglyceride lipase (ATGL). LD regulation outside of the adipocyte is poorly understood and only few components are known. However, there is an urgent need to learn more about ectopic fat depots as mislocalized storage of lipids, for example in the liver or muscle, is an eminent health problem associated with insulin resistance or the metabolic syndrome. We developed a laser-scanning cytometer assay to enable 1,536-well screening and combined the results of the small molecules screen with an RNAi database based on lipid storage.
Triacsin C (Sigma-Aldrich T-4540), an inhibitor of long-chain fatty acyl CoA synthetase that blocks synthesis of triglycerides, was used as a positive control for lipid under-storage. A total of 23 nL of compound solution of different concentrations were transferred to the assay plates using a Kalypsys pin tool equipped with a 1,536-pin array containing 10-nL slotted pins (FP1S10, 0.457-mm diameter, 50.8 mm long; V&P Scientific). One microliter of oleic acid (400 uM) was added, and the plate was lidded with stainless steel rubber gasket lined lids containing pinholes. […] Fluorescence was detected by excitation of the fluorophores with a 488-nm laser on an Acumen Explorer (TTP Lab Tech). The total intensity in channel 2 (500-530 nm) reflected lipid droplet accumulation. Cells were detected using channel 3 (575-640 nm) with 5-um width and 100-um depth filters. The ratio of the number of objects in PMT channel 2 over the number of objects in PMT channel 3 was also calculated. Percent activity was computed relative to an internal control (100% inhibited lipid droplet deposition due to the presence of 20 uM Triacsin C), which was added to 32 wells/plate.
(qHTS replaces the single test concentration by a dilution series.)
Turning to `COc1ccc(CCNC(=O)C2CCN(C(=O)c3ccc(Cl)cc3)CC2)cc1`, the Potency entry was “inactive” and the cell number change came to -13.5%.
Take `CCCCCNC(=O)c1ccc2c(=O)n(CC3CCCO3)c(=S)[nH]c2c1` (centres undefined): the Potency entry was “inactive” and the cell number change came out at 12.5%.
In the same order, the values of `NC(=O)Cn1cc(C(=O)C(=O)N2CCOCC2)c2ccccc21` are “inactive” and -8.62%.
Take `COc1ccc(N2CCN(C(=O)COC(=O)c3ccco3)CC2)cc1`: the Potency entry was “inactive” and the cell number change stood at 6.24%.
As for `CCc1cc2c(-c3ccccc3)cc(=O)oc2cc1OCC(C)=O`, the Potency is 0.651 µM (active) and the cell number change was -1.82%.
Consider `O=C(NCCOc1nc(N2CCCCC2)nc(N2CCOCC2)n1)Nc1ccccc1`, for which the Potency was 0.731 µM (active) and the cell number change was -5.19%.
Turning to `C=CCn1c(SCC(N)=O)nc2sc3c(c2c1=O)CCC3`, the Potency result was “inactive” and the cell number change amounted to -3.38%.
For the compound `O=C(NCCN1CCCC1)C1CCN(S(=O)(=O)N2CCC3(CC2)OCCO3)CC1`, the Potency was 29.1 µM (active) and the cell number change is -14.5%.
Consider `COc1ccc2[nH]c3c(=O)n(CCCC(=O)NC4CCC(C)CC4)c(=S)[nH]c3c2c1` (centres undefined), for which the Potency was 2.31 µM (active) and the cell number change was 6.49%.
For `O=C(O)c1ccc(-n2ccnc2)c([N+](=O)[O-])c1`, the Potency result was “inactive” and the cell number change worked out at 9.03%.
In the same order, the values of `Cc1ccc(Cn2nnnc2CN2CCC(O)(c3cccnc3)CC2)cc1` are “inactive” and 1.82%.
Turning to `CC(=O)Nc1ccc(OC(=O)c2cc([N+](=O)[O-])ccc2Cl)cc1`, the Potency result was “inactive”.
In the case of `Cc1ccc(NS(=O)(=O)c2ccc(CCC(=O)NCc3ccccn3)cc2)cc1`, the Potency is 2.59 µM (active) and the cell number change was -13.1%.
`CCn1c(CNc2ccc(C)cc2)nnc1SCC(=O)NCc1ccccc1`: the Potency result is “inactive” and the cell number change stood at -12.4%.
For `CCOc1ccc(C(=O)OCC(=O)N2CCCC2)cc1OCC` the same measures were “inactive” and -21%.
In the same order, the values of `COC(=O)c1c(NC(=O)c2ccc(N(C)S(=O)(=O)c3ccc(C)cc3)cc2)sc2c1CCCC2` are “inactive” and -4.01%.
`CCCCC(=O)NC1(C(F)(F)F)C(=O)Nc2c1c(=O)n(C)c(=O)n2C` (centres undefined): the Potency is 18.4 µM (active) and the cell number change is -5.38%.
For `CCOC(=O)C(NC(=O)N1CCCCC1)(c1ccccc1)C(F)(F)F` (centres undefined), the Potency result is “inactive” and the cell number change came out at -0.413%.
Consider `N#C/C(=C\c1ccc(-c2ccc(F)cc2)o1)C(=O)Nc1nc(-c2cccs2)cs1`, for which the Potency result was “inactive” and the cell number change was -13%.
Turning to `Cc1cc(O)c(C(C)C)cc1NS(=O)(=O)c1ccccc1`, the Potency entry is “inactive” and the cell number change turned out to be -16.1%.
For the compound `CCOc1ccc(OCC)c(NC(=O)CCNS(=O)(=O)c2cc(Br)cnc2N)c1`, the Potency was 1.3 µM (active) and the cell number change is -2.69%.
For the compound `CC(C)c1c(C(=O)N/N=C/c2ccccc2OCc2c(F)cccc2Cl)nnn1-c1nonc1N`, the Potency entry is “inactive”.
As to `O=C(Nc1ccccc1)c1ccc(NCCc2ccccc2)c([N+](=O)[O-])c1`, the Potency entry is “inactive” and the cell number change worked out at -13.2%.
Take `CC(=O)CC(=O)Nc1cccc2c1CCCC2`: the Potency is 0.58 µM (active) and the cell number change was 2.07%.
For `CSc1cccc(NC(=O)N2CCc3ccc(NC(=O)c4ccccn4)cc3C2)c1` the same measures were “inactive” and -11.2%.
As for `COc1cccc(C(=O)Nc2ccc3ccccc3c2)c1`, the Potency result was “inactive” and the cell number change is 24%.
Consider `CCOC(=O)c1c(C)[nH]c(C=C2C(=O)CCCC2=O)c1O`, for which the Potency entry was “inactive” and the cell number change worked out at -4.56%.
For `Cc1ccc(OCc2nc(C#N)c(N3CCCCC3)o2)cc1` the same measures were “inactive” and 15.9%.
For `CSc1cc(C)n(-c2ccc(Cl)cc2)c(=S)c1C(C)=O`, the Potency entry is “inactive” and the cell number change turned out to be 5.69%.
Take `CCc1c(C)nc(N2CCN(c3ccccc3F)CC2)[nH]c1=O`: the Potency result is “inactive” and the cell number change is 15.2%.
Turning to `O=C(Cc1ccccc1)c1ccc2c(c1)OCCO2`, the Potency entry is “inactive” and the cell number change was 9.53%.
`O=C(CSc1ncn[nH]1)c1ccc(OC(F)F)cc1`: the Potency entry is “inactive” and the cell number change stood at 6.27%.
`O=C1c2cccc([N+](=O)[O-])c2C(=O)N1c1cccnc1`: the Potency result was “inactive”.
As to `Cc1ccc(SC(C)C(=O)Nc2ncn[nH]2)cc1` (centres undefined), the Potency entry was “inactive”.
For `COc1ccccc1CNC(=O)C(C)n1nc(C)c2c(C)n(-c3ccccc3)nc2c1=O` (centres undefined), the Potency was 5.8 µM (active) and the cell number change was -4.13%.
In the same order, the values of `COc1ccccc1CNC(=O)c1cccs1` are “inactive” and -14%.
Take `COC(=O)C1=C(C)N(C2CCCC2)C(=O)C1(NC(C)=O)C(F)(F)F` (centres undefined): the Potency result is “inactive”.
With `CCN(CC)c1nc(-c2ccc(C(=O)NN)cc2)nc(-c2ccc(C(=O)NN)cc2)n1`, the Potency entry was “inactive” and the cell number change was 26.3%.
Take `O=C(Nc1ccccc1-c1nc2ccccc2[nH]c1=O)c1cccs1`: the Potency was 9.2 µM (active) and the cell number change is 7.26%.
Consider `COc1ccc(C(=O)N/N=C(\C)CC(=O)Nc2ccc3c(c2)OCCO3)c(OC)c1`, for which the Potency result was “inactive” and the cell number change worked out at 14.3%.
In the same order, the values of `O=C(COc1ccccc1)Nc1ccc(N2CCN(C(=O)c3ccco3)CC2)cc1` are “inactive” and 11.5%.
Take `CC1CCN(CCNC(=S)Nc2ccc(Cl)cc2)CC1`: the Potency entry is “inactive” and the cell number change was found to be 5.06%.
Turning to `O=C(NCCN1C(=O)S/C(=C\c2cccnc2)C1=O)c1ccc([N+](=O)[O-])s1`, the Potency result was “inactive” and the cell number change turned out to be 0.268%.
`O=C(COc1ccc(Cl)cc1)Nc1ccc(N2CCN(C(=O)c3ccco3)CC2)cc1`: the Potency result is “inactive” and the cell number change amounted to -2.54%.
Take `CN1C(=O)/C(=C/c2cccc(Cl)c2)Sc2ccc(C(=O)N3CCOCC3)cc21`: the Potency result was “inactive”.
On to `O=C(CCC(=O)N1CCCC1)Nc1nnc(C(F)(F)F)s1`, for which the Potency entry was “inactive” and the cell number change was 11.1%.
In the same order, the values of `Clc1ccc(CNC2CCCC2)cc1` are 20.6 µM (active) and -30.8%.
For `CC(C)C(NS(=O)(=O)c1ccc2c3c(cccc13)C(=O)N2)C(=O)O` (centres undefined) the same measures were “inactive” and 15.8%.
`COc1ccccc1NC(=O)NN1CCCCC1`: the Potency is 0.58 µM (active) and the cell number change is 17.6%.
For `CCCN(CCC)Cc1c(C(=O)N/N=C/C(C)=C\c2ccco2)nnn1-c1nonc1N` the same measures were 11.6 µM (active) and -11.1%.
For the compound `COc1ccc(S(=O)(=O)NNC(=O)C2COc3ccccc3O2)cc1[N+](=O)[O-]` (centres undefined), the Potency entry was “inactive” and the cell number change is 4.36%.
As to `Cc1ccc(NS(=O)(=O)c2ccc3c(c2)oc(=O)n3C)cc1C`, the Potency entry was “inactive” and the cell number change was 5.19%.
In the case of `COC(=O)CSc1nc(N2CCOCC2)c2c(c1C#N)CC(C)(C)N(C)C2`, the Potency result is “inactive” and the cell number change was 15.3%.
Turning to `CCOC(=O)C1CCN(C(=O)CCCn2nc(CC)n3c(cc4occc43)c2=O)CC1`, the Potency entry was “inactive” and the cell number change is -12.6%.
Regarding `COc1cc(OC)cc(C(=O)NCc2ccc3[nH]c(C)cc3c2)c1`, the Potency result is “inactive” and the cell number change turned out to be -3.37%.
In the same order, the values of `N#CCCN1CCN(S(=O)(=O)c2ccc(S(=O)(=O)NC3CC3)cc2)CC1` are “inactive” and 17.2%.
As to `CCCNC(=O)c1ccc2c(c1)S(=O)(=O)c1ccccc1C2=O`, the Potency entry was “inactive” and the cell number change is 6.31%.
On to `Cc1cc(NC(=O)CCC(=O)N(CC(=O)NCC2CCCO2)c2ccc(Cl)c(Cl)c2)no1` (centres undefined), for which the Potency result is “inactive” and the cell number change came to 10.4%.
As for `CN(C)c1ccc(NC(=O)CN2CCC(N3CCCCC3)CC2)cc1`, the Potency is 23.1 µM (active) and the cell number change was found to be -25.9%.
In the case of `O=c1c(Cc2c(F)cccc2Cl)c(O)ccn1C1CC1`, the Potency entry was “inactive” and the cell number change is 4.74%.
